Test results taken from the supplement of paper PMC8975748.
Structures can show the parent of a compound that is named as a salt.

Each compound was assayed on Saccharomyces cerevisiae BY4741 SeMeCo community (assay: z-score of subpopulation abundance vs DMSO median, subpopulation auxotrophic for UM; higher = larger share of this subpopulation than in DMSO controls). Details: 10 µM; 24 h; SM minimal medium; subpopulation (auxotrophy): UM.
Method: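 Fluorescent four-plasmid SeMeCo (self-establishing metabolically cooperating S. cerevisiae BY4741 community; plasmids pH-mRuby2, pL-mWasabi, pU-eCFP, pM-TagRFP657) was grown 24 h in minimal SM medium with each Selleck FDA-approved drug at 10 µM in 384-well plates. Cells were fixed and imaged by high-content confocal microscopy. For each auxotrophic subpopulation (and the prototroph), a z-score gives the deviation from the DMSO vehicle-control population median.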

How did the “z-score of subpopulation abundance” value turn out when `CN1[C@@H]2C[C@@H](OC(=O)[C@H](CO)c3ccccc3)C[C@H]1[C@@H]1O[C@@H]12` [Scopolamine HBr trihydrate] was run?
The value was -0.11.

With `CC(C)(O)C(Cl)(Cl)Cl` [Chlorobutanol] as the compound, how does the “z-score of subpopulation abundance” value read?
Its value is 0.14.

For `C=CC[C@]1(O)CC[C@H]2[C@@H]3CCC4=CC(=O)CCC4=C3C=C[C@@]21C` [Altrenogest], which “z-score of subpopulation abundance” value is on record?
The value was -0.72.

`Nc1ccncc1` [4-Aminopyridine] was tested. Which “z-score of subpopulation abundance” value did it give?
Its value is -0.05.

How did the “z-score of subpopulation abundance” value turn out when `CN(C)[C@@H]1C(=O)C(C(N)=O)=C(O)[C@@]2(O)C(=O)C3=C(O)c4c(O)cccc4[C@@](C)(O)[C@H]3[C@H](O)[C@@H]12` [Oxytetracycline Dihydrate] was run?
The value was -0.39.

How did the “z-score of subpopulation abundance” value turn out when `CCOC(=O)Nc1ccc(NCc2ccc(F)cc2)cc1N` [Retigabine] was run?
The value was -1.09.

With `Cc1cc(O)ccc1Cl` [Chlorocresol] as the compound, how does the “z-score of subpopulation abundance” value read?
Its value is -0.48.

How did the “z-score of subpopulation abundance” value turn out when `Nc1nc(N)nc(NC2CC2)n1` [Cyromazine] was run?
The value was 0.57.

For `CC1(C)SC2C(N)C(=O)N2C1C(=O)O` (centres undefined) [6-Aminopenicillanic acid], which “z-score of subpopulation abundance” value is on record?
Its value is 0.97.

With `C[N+](C)(C)CCCCCCCCCC[N+](C)(C)C` [Decamethonium Bromide] as the compound, how does the “z-score of subpopulation abundance” value read?
The value was 0.35.

How did the “z-score of subpopulation abundance” value turn out when `CN1C(=O)COc2c(C(=O)NC3CN4CCC3CC4)cc(Cl)cc21` (centres undefined) [Azasetron HCl] was run?
The value was 0.66.

`Cc1cc(C(C#N)c2ccc(Cl)cc2)c(Cl)cc1NC(=O)c1cc(I)cc(I)c1O` (centres undefined) [Closantel] was tested. Which “z-score of subpopulation abundance” value did it give?
Its value is -0.03.

For `O=C(O[C@H]1C[C@H]2CC[C@@H](C1)[N+]21CCCC1)C(O)(c1ccccc1)c1ccccc1` [Trospium chloride], which “z-score of subpopulation abundance” value is on record?
The value was -0.43.

`CN1[C@@H]2CC[C@H]1C[C@@H](OC(=O)[C@H](CO)c1ccccc1)C2` [Hyoscyamine] was tested. Which “z-score of subpopulation abundance” value did it give?
Its value is -0.14.

With `CCCN1C[C@H](CSC)C[C@@H]2c3cccc4[nH]cc(c34)C[C@H]21` [Pergolide Mesylate] as the compound, how does the “z-score of subpopulation abundance” value read?
Its value is -0.77.

How did the “z-score of subpopulation abundance” value turn out when `CN1[C@@H]2C[C@@H](OC(=O)[C@H](CO)c3ccccc3)C[C@H]1[C@@H]1O[C@@H]12` [Scopolamine HBr] was run?
Its value is -0.95.

For `COc1ccc2c3c([nH]c2c1)C(C)=NCC3` [Harmaline], which “z-score of subpopulation abundance” value is on record?
The value was -9.37.

Which “z-score of subpopulation abundance” value does the source give for `CCN(C)C(=O)Oc1cccc([C@H](C)N(C)C)c1` [Rivastigmine Tartrate] here?
Its value is -0.84.

With `CNC1CC(N)C(O)C(OC2OC(CO)C(O)C3OC4(OC(C(N)CO)C(O)C(O)C4O)OC23)C1O` (centres undefined) [Hygromycin B] as the compound, how does the “z-score of subpopulation abundance” value read?
Its value is 0.06.

Which “z-score of subpopulation abundance” value does the source give for `C=CN1CCCC1=O.II` [Povidone iodine] here?
The value was 0.16.

Which “z-score of subpopulation abundance” value does the source give for `CCN(CC)CCOC(=O)C(O)(c1ccccc1)c1ccccc1` [Benactyzine hydrochloride] here?
The value was 0.21.

Which “z-score of subpopulation abundance” value does the source give for `CN(C)[C@@H]1C(=O)C(C(N)=O)=C(O)[C@@]2(O)C(=O)C3=C(O)c4c(O)cccc4[C@@](C)(O)[C@H]3C[C@@H]12` [Tetracycline HCl] here?
Its value is 0.64.

`CN1[C@@H]2CC[C@H]1C[C@@H](OC(=O)C(CO)c1ccccc1)C2` (some centres undefined) [Atropine sulfate monohydrate] was tested. Which “z-score of subpopulation abundance” value did it give?
The value was 0.69.

For `CC[C@@H](C(N)=O)N1CCCC1=O` [Levetiracetam], which “z-score of subpopulation abundance” value is on record?
Its value is -0.62.

`O=c1cccc2n1C[C@@H]1CNC[C@H]2C1` [Cytisine] was tested. Which “z-score of subpopulation abundance” value did it give?
The value was -0.6.

How did the “z-score of subpopulation abundance” value turn out when `CN[C@@H]1[C@@H](O)[C@@H](O[C@@H]2[C@@H](O)[C@H](O[C@H]3O[C@H](CN)CC[C@H]3N)[C@@H](N)C[C@H]2N)OC[C@]1(C)O.CN[C@@H]1[C@@H](O)[C@@H](O[C@@H]2[C@@H](O)[C@H](O[C@H]3O[C@H]([C@@H](C)N)CC[C@H]3N)[C@@H](N)C[C@H]2N)OC[C@]1(C)O.CN[C@@H]1[C@@H](O)[C@@H](O[C@@H]2[C@@H](O)[C@H](O[C@H]3O[C@H]([C@@H](C)NC)CC[C@H]3N)[C@@H](N)C[C@H]2N)OC[C@]1(C)O` [Gentamicin Sulfate] was run?
Its value is -0.75.

How did the “z-score of subpopulation abundance” value turn out when `NCCc1c[nH]c2ccc(O)cc12` [Serotonin HCl] was run?
Its value is -0.02.

Which “z-score of subpopulation abundance” value does the source give for `C#C[C@]1(O)C=C[C@H]2[C@@H]3CCC4=CC(=O)CC[C@@H]4[C@H]3CC[C@@]21CC` [Gestodene] here?
Its value is -1.14.

How did the “z-score of subpopulation abundance” value turn out when `C[C@H]1O[C@H](O[C@H]2[C@H](O)[C@@H](O)[C@@H](O)[C@H](O)[C@@H]2O)[C@@H](N)C[C@@H]1NC(=N)C(=O)O` [Kasugamycin hydrochloride] was run?
Its value is -0.17.

`CC[C@H]1CN2CC[C@]3(C(=O)Nc4ccccc43)[C@@H]2C[C@@H]1/C(=C\OC)C(=O)OC` [Rhynchophylline] was tested. Which “z-score of subpopulation abundance” value did it give?
The value was 1.19.

For `C[N+]12CCC(CC1)C(OC(=O)C(O)(c1ccccc1)c1ccccc1)C2` (centres undefined) [Clidinium Bromide], which “z-score of subpopulation abundance” value is on record?
Its value is -0.38.

`COc1cc2c(cc1OC)C1CC(=O)C(CC(C)C)CN1CC2` (centres undefined) [Tetrabenazine (Xenazine)] was tested. Which “z-score of subpopulation abundance” value did it give?
Its value is -0.68.

How did the “z-score of subpopulation abundance” value turn out when `C[C@@H]1CC[C@H]2[C@@H](C)C(=O)O[C@@H]3O[C@@]4(C)CC[C@@H]1[C@]32OO4` [Artemisinin] was run?
Its value is -0.66.

How did the “z-score of subpopulation abundance” value turn out when `Oc1cccc2cccnc12` [8-Hydroxyquinoline] was run?
The value was -1.16.
